Screens (PubChem)
Hits are enriched below; roughly 32% of the tested compounds scored in any of these assays.
PostGolgi yeast = growth inhibition of a yeast mutant, post-Golgi transport screen; post-Golgi transport phenotypic cell assay; inhibition, % at 10 µM; hit rate 0.9% among 98,000; AID 739;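 note: yeast cells grown in 1536-well plates; yeast grown about 18 h at 30C before absorbance read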
CYP2C9 activ = activators of human CYP2C9; activation factor at 5 µM; hit rate 1.4% among 96,000; recombinant CYP2C9, luciferin-H conversion, luminescence; active compounds read high; factor 1 = untreated enzyme, 0 = blocked;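 active = activation factor of 2 or more for CYP2C9 at a 5 µM dose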;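 note: 0 = sulfaphenazole-blocked wells and 1 = vehicle-only wells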
Target sequence (P11712 whole entry, looked up): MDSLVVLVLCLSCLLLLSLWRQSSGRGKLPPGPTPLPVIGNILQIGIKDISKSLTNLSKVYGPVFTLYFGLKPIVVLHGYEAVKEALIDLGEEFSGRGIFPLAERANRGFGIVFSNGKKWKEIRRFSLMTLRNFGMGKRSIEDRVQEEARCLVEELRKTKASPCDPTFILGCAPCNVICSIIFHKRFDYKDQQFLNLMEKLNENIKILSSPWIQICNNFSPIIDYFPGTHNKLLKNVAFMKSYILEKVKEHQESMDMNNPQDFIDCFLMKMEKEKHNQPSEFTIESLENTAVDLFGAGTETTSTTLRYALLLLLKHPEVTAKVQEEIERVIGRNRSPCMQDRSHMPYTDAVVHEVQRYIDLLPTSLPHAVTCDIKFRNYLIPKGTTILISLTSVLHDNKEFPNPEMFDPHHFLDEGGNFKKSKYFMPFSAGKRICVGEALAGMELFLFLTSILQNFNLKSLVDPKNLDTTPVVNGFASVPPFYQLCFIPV
CYP2C9 inh = inhibitors of human CYP2C9; CYP2C9 Supersomes, luciferin-H conversion, luminescence; inhibition, % at 5 µM; hit rate 20% among 96,000;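 active = blocking of liver enzyme CYP2C9 beyond about 50% at 5 µM, limit read from the data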
CYP2C19 activ = increases human CYP2C19 enzyme activity; 96,000 tested, under 10 active; activation factor at 5 µM; recombinant CYP2C19, luciferin-H EGE luminescence; active compounds read high; 0 = fully inhibited enzyme, 1 = untreated enzyme; AID 1025; P33261;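 active = activation factor of at least 2 at 5 µM in the primary screen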;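 note: 0 = wells with 2.5 mM tranylcypromine and 1 = vehicle-only wells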
PostGolgi ctrl = inhibits growth of the yeast control strain; efflux-deficient yeast background strain, growth absorbance A615, 16 h; inhibition, % at 10 µM; hit rate 5% among 98,000
CYP2C19 inh = human CYP2C19 inhibition. CYP2C19 Supersomes, luciferin-H EGE luminescence, 30 min. hit rate 21% among 96,000. P33261. inhibition, % at 5 µM;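 active = CYP2C19 inhibition above a set limit at 5 µM in the primary screen, cut at about 50% in these data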;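 note: plate controls were negative control wells for no effect and 2.5 mM tranylcypromine positive control for full effect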
The depositor's hits bear a star; x = no result shown. Cut-off read from the data, not from the text of the source, unless noted: active = inhibition above about 30%; inactive = the rest.

SMILES	PostGolgi yeast	CYP2C9 activ	CYP2C9 inh	CYP2C19 activ	PostGolgi ctrl	CYP2C19 inh
c1ccc(-n2c(SCc3nc(-c4cccs4)no3)nnc2-c2ccco2)cc1	-5	0.1	92*	0.6	34*	43
Nc1cc(N)nc(SCCOc2ccccc2F)n1	4	x	x	x	6	x
O=C(c1ccccc1)N1CCN(Cc2c[nH]c3ccccc23)CC1	12	0.6	41	0.4	5	65*
O=c1c2ccccc2nc(SCc2cc(=O)n3ccsc3n2)n1CCCO	-6	0.6	38	0.8	-7	25
O=S(=O)(c1cccc(-c2csc(-c3cccnc3)n2)c1)N1CCCCC1	-2	0.1	94*	0.1	32*	94*
CCCN1C(=O)c2ccccc2NC1c1ccc(OC)cc1OC (centres undefined)	2	0.5	53*	0.4	7	63*
Cc1cccc(NC(=O)CCCN2C(=O)c3ccccc3C2=O)n1	27	0.7	26	0.8	13	16
Cc1ccc2c(c1)c1c3n2CCCNC3CCC1 (centres undefined)	20	1	-4	1.1	5	-11
CCCCOC(=O)C1=C(C)Nc2ncnn2C1c1cc(OC)c(OC)cc1OC (centres undefined)	-3	0.6	38	1	-2	-3
COCC(C)NCc1ccc(C)cc1C (centres undefined)	5	1.1	-12	0.8	14	23
CCOc1ccccc1N(CC(=O)Nc1ccccc1C(=O)O)S(C)(=O)=O	11	0	97*	1	7	-2
O=C(Nc1nc2ccccc2s1)C1CCCN1S(=O)(=O)c1ccc(Cl)cc1 (centres undefined)	0	0	97*	0	68*	96*
COc1ccc(NC(=O)c2cccnc2)c(OC)c1	15	0.9	14	0.7	-3	35
O=C(NCC1COc2ccccc2O1)c1ccco1 (centres undefined)	-2	1.1	-5	0.7	-5	30
CC(C)NC1=C(Cl)C(=O)c2ccccc2C1=O	8	0.7	35	0.1	12	90*
Cc1ccc(N2C(=O)C3ON(c4ccccc4)C(c4ccncc4)C3C2=O)cc1 (centres undefined)	5	0	97*	0	-8	100*
COc1cc(CN(C)Cc2ccccc2)cc(OC)c1O	-2	0.7	28	0.3	1	65*
COc1ccc(Nc2nc(N)nc(CN3CCC(Cc4ccccc4)CC3)n2)cc1	0	0.8	22	0.9	9	8
CCn1c(=O)cc(C(=O)OC)sc1=Nc1ccc(F)c(F)c1	4	0.3	75*	0	12	98*
OC1CCN(c2c3c(nc4cc(-c5ccc(F)cc5)nn24)CCC3)CC1	2	0.5	49	0.9	49*	7
CCOC(=O)N1CCN(C(=O)COc2ccc(S(=O)(=O)NCc3ccccc3)cc2)CC1	5	0.8	20	1	9	-4
COc1ccc(N2C(=O)CCC(C(=O)NCc3ccccn3)C2c2ccc(OC)c(OC)c2)cc1 (centres undefined)	-6	1.1	-14	1.1	-5	-14
CCCCCn1c(SCCN2CCOCC2)nc2c1c(=O)[nH]c(=O)n2C	-2	0.7	35	1	10	-4
COc1cc(OC)c(NC(=O)c2c(-c3ccccc3)noc2C)cc1Cl	-2	0.7	26	1	7	0
CCOc1cc(N2CCOCC2)c(OCC)cc1NS(=O)(=O)c1ccc(Cl)s1	3	0.4	60*	0.1	7	93*
SMILES	PostGolgi yeast	CYP2C9 activ	CYP2C9 inh	CYP2C19 activ	PostGolgi ctrl	CYP2C19 inh
CCOC(=O)c1cc2c(C)n(-c3ccc(OCC)cc3)c(C)c2ccc1=O	0	0.8	20	0.4	5	64*
COc1cc(SC)ccc1C(=O)Nc1ccc2c(c1)CCN2S(C)(=O)=O	-4	1.6	-60	0.6	9	35
CCOC(=O)C1CCCN(CC(=O)Nc2c(C(=O)OC)[nH]c3ccc(C)cc23)C1 (centres undefined)	5	0.4	60*	0.6	19	43
Cc1ccc2nc(Nc3ccc4[nH]c(=O)[nH]c4c3)c(-n3nc(C)cc3C)nc2c1	-2	1.1	-12	1.2	31*	-17
COc1ccc(CC(NC(C)=O)C(=O)NC2CCN(S(=O)(=O)c3cccc4ccccc34)CC2)cc1OC (centres undefined)	2	0.9	8	0.8	2	19
CC(C)CCNc1ncnc2c1nnn2Cc1ccccc1Cl	10	2.4*	-139	0.8	12	15
Cc1ccc(C)c2nc(N3CCCC3)c(C#N)cc12	-6	1.4	-42	1	9	0
Cc1nc2nc(-c3ccccc3)[nH]n2c(=O)c1Cc1ccccc1	-8	0.6	40	1	3	5
CCOc1ccc(S(=O)(=O)NCc2ccncc2)cc1	6	0.2	79*	0	4	100*
COc1ccc(OC)c(S(=O)(=O)N2c3ccccc3CC2C)c1 (centres undefined)	-4	0.2	79*	0.3	9	75*
CC(=C1C2C=CC1C1C(=O)NC(=O)C21)c1ccccc1 (centres undefined)	3	1.2	-18	0.2	24	79*
COc1ccc(NCc2ccc(OC)c(OC)c2)cc1	9	0.9	14	0.3	2	73*
CCOc1ccc(-c2nc(-c3ccccc3C)no2)cc1	x	1.3	-27	0.7	x	26
Cc1cc(C)n(-c2nc(-c3ccc(Cl)cc3)cs2)n1	6	1	3	0.7	-3	33
COc1cccc(-n2c(=O)[nH]cc(C(=O)Nc3ccc(NC(C)=O)cc3)c2=O)c1	-5	0.9	5	1	-2	3
O=C(Nc1ccc(Br)cc1)c1ccco1	18	0.8	21	1.1	5	-5
CCCc1ncc(C(O)c2cccc3ccccc23)n1C (centres undefined)	-1	0.6	40	0.4	6	61*
CCOC(=O)N1CCC(N2Cc3cccc(C(=O)O)c3C2=O)CC1	-2	0.6	38	1	0	4
O=C(NCC(=O)N(Cc1cccs1)C(C(=O)NC1CCCC1)c1ccco1)c1cccs1 (centres undefined)	2	0.1	89*	0.1	24	87*
O=C(CSc1ccccn1)Nc1ccc(Br)cn1	-4	0.9	15	0.5	26	54*
CC(C)NS(=O)(=O)c1ccc(CCC(=O)Nc2cc(Cl)ccc2Oc2ccccc2)cc1	-5	0.3	67*	0.6	6	45
COc1ccc(-c2noc(Cc3ccc(Cl)cc3)n2)cc1OC	6	0.6	39	0.9	26	13
CC(=O)N1CCN=C1SCc1ccccc1F	22	1.1	-6	0.8	8	22
CC1CCCCN1C(=O)CSc1nnc(-c2c[nH]c3ccccc23)o1 (centres undefined)	1	1.2	-15	0.2	14	79*
